In the library only some 19% were active in any assay of this set; here they are far more common.
DT40 TDP1 no CPT = qHTS for Inhibitors of human tyrosyl-DNA phosphodiesterase 1 (TDP1): qHTS in cells in absence of CPT | DT40 Tdp1-/- hTDP1 cells, no CPT, ATP luminescence, 48 h | Potency, µM (highest dose often 46.2 µM), inactives show top-dose activity change, negative = growth inhibition, most hits filed as inhibitors | actives 15% (n = 420,000); further: potency means the concentration at half of the fitted maximal effect; nearly all actives have a fitted effect of over 55% in size
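Growth kinetics read by CellTiter-Glo luminescence after ≥48 hr at 37 °C. Cells: DT40 Tdp1-/- stably carrying human TDP1, 400 per well, compound exposure in the absence of CPT (DMSO vehicle).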
TDP1 cell CPT = qHTS for Inhibitors of human tyrosyl-DNA phosphodiesterase 1 (TDP1): qHTS in cells in presence of CPT | Potency, µM (doses to about 46.2 µM), for inactives: top-dose activity change, negative = growth inhibition, actives largely listed as inhibitors | chicken DT40 Tdp1-/-;hTDP1 cells + 20 nM CPT, ATP luminescence, 48 h | actives 12% (n = 420,000); further: potency means the concentration at half of the fitted maximal effect; nearly all actives have a fitted effect of over 55% in size
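Chicken DT40 Tdp1-/- cells complemented with human TDP1, 400 cells/well, exposed to compounds plus 20 nM camptothecin for at least 48 h at 37 C; viability read as ATP content by CellTiter-Glo luminescence.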
HT1080NT lethal = qHTS for induction of synthetic lethality in tumor cells producing 2HG: qHTS for the HT-1080-NT fibrosarcoma cell line. HT-1080-NT fibrosarcoma viability, CellTiter-Glo ATP luminescence, 48 h. Potency, µM (series often up to 46.1 µM), inactives show at the highest dose activity, negative = less viability, usual class: cytotoxic. actives 1.6% (n = 360,000);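 further: NT is the 2HG producing partner of a matched IDH1 knockdown line; potency means the concentration at half of the fitted maximal effect; 0% = DMSO-treated cells and -100% = media-only wells without cells; nearly all actives have a fitted effect of over 55% in size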
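Toxicity toward the 2HG-producing NT line was scored as %Activity, normalised to DMSO and no-cell wells, from CellTiter-Glo luminescence after 48 hours' treatment.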
IL-1B inflam inh = qHTS for Inhibitors of Inflammasome Signaling: IL-1-beta AlphaLISA Primary Screen. THP-1 LPS/ATP IL-1B secretion, AlphaLISA, 16 h; active compounds read low. activity change, % at 57.5 µM. actives 4.7% (n = 360,000). AID 743279, 2014; in the data active means activity change below about -50%; inconclusive means mostly about -30% to -49%
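Secreted IL-1B measured by AlphaLISA bead assay after 16 h compound exposure of THP-1 cells; compounds (final up to 57.5 uM) added 1 h before LPS (250 ng/mL) and ATP (1.25 mM) stimulation; lower signal means less secretion.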
HT1080 IDH1KD tx = qHTS for induction of synthetic lethality in tumor cells producing 2HG: qHTS for the HT-1080-IDH1KD cell line | HT-1080 IDH1 knockdown viability, ATP luminescence, 48 h | AID 686971, 2013 | actives 2% (n = 360,000) | Potency, µM (series often up to 46.1 µM), for the others: top-dose activity, negative = toxicity, hits mostly cytotoxic;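 further: potency means the concentration at half of the fitted maximal effect; 0% = DMSO wells and -100% = cell-free medium wells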
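CellTiter-Glo luminescence after 48 h compound exposure at 37 degrees C of IDH1-knockdown HT-1080 cells in 5% FBS RPMI. %Activity scaled between DMSO wells and cell-free media wells, with curves fitted and assigned curve classes.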
The depositor's hits bear a star; ! = a repeat was not active; [ ] = another dose, or the depositor's remark. Unless noted, the call rests on the fitted dose curve; in most records, active means well fitted curve in the direction sought with a large enough effect; inconclusive means small, poorly fitted or top-dose-only effect, or another doubt; inactive means no such curve, though single readings can be large; an effect the other way counts as inactive or inconclusive. Unless noted, on the % scale 0 is the no-effect control and ±100 the full control effect.

Screening CCCN(C(=O)C(=O)Nc1ccc2nc3n(c(=O)c2c1)CCCCC3)c1ccc(OCC)cc1 returned DT40 TDP1 no CPT 13µM*, TDP1 cell CPT 13µM*, HT1080NT lethal 16.5%, IL-1B inflam inh 0.0 and HT1080 IDH1KD tx 3.8%.
For O=C(Nc1ccc(C(=O)N2CCOCC2)cc1)c1cc(-c2cccnc2)nc2ccc(Br)cc12 the results were DT40 TDP1 no CPT 2.31µM*, TDP1 cell CPT 2.31µM*, HT1080NT lethal -29.4%, IL-1B inflam inh -53.1* and HT1080 IDH1KD tx -25.1%.
Screening Cc1nnc(NC(=O)C(=O)c2cc(C)n(-c3ccc(C)c(C)c3)c2C)s1 returned DT40 TDP1 no CPT -22.2% and TDP1 cell CPT -25.9%.
Screening COc1ccc2nc(N3CCCC(C(=O)NCCCN4CCN(C)CC4)C3)sc2c1 (stereo not given) returned DT40 TDP1 no CPT -0.4%, TDP1 cell CPT -1.9%, HT1080NT lethal -7.9%, IL-1B inflam inh -28.5 and HT1080 IDH1KD tx -1.6%.
Screening Cc1ccc(NCc2cccnc2)cc1 returned DT40 TDP1 no CPT -22.9%, TDP1 cell CPT -11.3%, HT1080NT lethal 1.4%, IL-1B inflam inh 24.1 and HT1080 IDH1KD tx 1.3%.
Screening Cc1n[nH]c(C)c1C(=O)CC1(O)C(=O)N(Cc2ccccc2)c2ccc(Br)cc21 (stereo not given) returned DT40 TDP1 no CPT inconclusive, TDP1 cell CPT inconclusive, HT1080NT lethal -10.6%, IL-1B inflam inh 10.8 and HT1080 IDH1KD tx -4.3%.
Screening CS(=O)(=O)N1CCc2cc(C(=O)N3CCN(c4cccc(Cl)c4)CC3)ccc21 returned DT40 TDP1 no CPT 18.4µM*!, TDP1 cell CPT 16.4µM*, HT1080NT lethal 0.9%, IL-1B inflam inh -7.7 and HT1080 IDH1KD tx 3.9%.
For N=c1c(S(=O)(=O)c2ccc(Br)cc2)cc2c(=O)n3ccccc3nc2n1C1CCCCC1 the results were DT40 TDP1 no CPT inconclusive, TDP1 cell CPT inconclusive, HT1080NT lethal -2.9%, IL-1B inflam inh 4.9 and HT1080 IDH1KD tx -1.8%.
Screening CC1Nc2ncnc(N3CCc4ccccc4C3)c2N(Cc2ccc(Cl)cc2)C1=O (stereo not given) returned DT40 TDP1 no CPT inconclusive, TDP1 cell CPT inconclusive, HT1080NT lethal -16.7%, IL-1B inflam inh inconclusive and HT1080 IDH1KD tx -27.9%.
Screening O=C(NC1CCCC1)c1ccc2c(c1)N(Cc1ccccc1F)C(=O)c1ccccc1S2 returned DT40 TDP1 no CPT 14.6µM* and TDP1 cell CPT inconclusive.
CSc1cccc(NC(=O)CC(c2cccs2)N2Cc3ccccc3C2=O)c1 (stereo not given) was read as DT40 TDP1 no CPT inconclusive and TDP1 cell CPT 16.4µM*.
`Cc1ccc(S(=O)(=O)NCC(=O)NCC(=O)NCCc2ccc(Cl)cc2)cc1C` gave DT40 TDP1 no CPT inconclusive, TDP1 cell CPT inconclusive, HT1080NT lethal -11.1%, IL-1B inflam inh inconclusive and HT1080 IDH1KD tx -18.0%.
CC(=O)NCCNC(=O)C1Cc2c(-c3ccc(Cl)cc3)ccnc2O1 (stereo not given) was read as DT40 TDP1 no CPT -0.6%, TDP1 cell CPT -5.6%, HT1080NT lethal -10.7%, IL-1B inflam inh 22.9 and HT1080 IDH1KD tx 1.9%.
Screening Cc1ccc(-c2cc(-c3ccccc3)c(C#N)c(N)n2)o1 returned DT40 TDP1 no CPT 14.6µM*, TDP1 cell CPT 23.1µM*, HT1080NT lethal -1.4%, IL-1B inflam inh 0.0 and HT1080 IDH1KD tx -8.3%.
`Cc1oc2ncnc(N3CCCCC3)c2c1C(=O)NCC1CCN(Cc2ccccc2F)CC1` gave DT40 TDP1 no CPT 2.2% and TDP1 cell CPT -25.0%.
For CC(CCc1ccc(O)cc1)NCC(O)c1ccc(O)cc1 (stereo not given) the results were DT40 TDP1 no CPT 6.6% and TDP1 cell CPT 9.3%.
O=C([C@@H]1C[C@@H](Sc2nc3ccccc3[nH]2)CN1CC1CCCCC1)N1CCOCC1 was read as DT40 TDP1 no CPT -16.1% and TDP1 cell CPT -3.5%[9.04 µM].
O=C1CCN(CCc2ccccc2)CCN1[C@H](CO)c1ccccc1 was read as DT40 TDP1 no CPT -15.0%, TDP1 cell CPT -23.2%, HT1080NT lethal 0.0%, IL-1B inflam inh 11.9 and HT1080 IDH1KD tx 2.0%.
COc1cc(-c2cnc3c(NC=O)cc(-c4ccc(S(C)(=O)=O)cc4)cn23)cc(OC)c1OC was read as DT40 TDP1 no CPT 18.4µM*, TDP1 cell CPT 16.4µM*, HT1080NT lethal inconclusive, IL-1B inflam inh 21.7 and HT1080 IDH1KD tx inconclusive.
Screening COc1ccccc1CNC(=O)c1ccc2c(c1)nnn2C1CCCC1 returned DT40 TDP1 no CPT 16.4µM* and TDP1 cell CPT 18.4µM*.
COc1ccc(NS(=O)(=O)c2ccc3ccccc3c2)c2ncccc12 was read as DT40 TDP1 no CPT 6.51µM*, TDP1 cell CPT 8.2µM*, HT1080NT lethal -29.7%, IL-1B inflam inh 90.7 and HT1080 IDH1KD tx inconclusive.
`O=C(CSC1=NNC(c2ccccn2)S1)Nc1ccccc1` (stereo not given) gave DT40 TDP1 no CPT 1.84µM*, TDP1 cell CPT 2.06µM*, HT1080NT lethal inconclusive, IL-1B inflam inh 184.1 and HT1080 IDH1KD tx inconclusive.
`COc1ccc(CN2CC[C@H]3C=CC[C@@H](C(=O)NC4CCCCC4)[C@H]3C2=O)cc1OC` gave DT40 TDP1 no CPT -21.5% and TDP1 cell CPT -22.6%.
`O=C(CCNS(=O)(=O)c1ccc2nsnc2c1)N1CCN(c2ccncc2)CC1` gave DT40 TDP1 no CPT 16.4µM*, TDP1 cell CPT inconclusive, HT1080NT lethal -2.0%, IL-1B inflam inh -4.8 and HT1080 IDH1KD tx 2.4%.
Screening CCOC(=O)C1(CC2CCCCO2)CCN(Cc2c(C)cc(C)cc2-n2cccn2)CC1 (stereo not given) returned DT40 TDP1 no CPT 29.1µM*, TDP1 cell CPT inconclusive, HT1080NT lethal -6.5%, IL-1B inflam inh 28.0 and HT1080 IDH1KD tx -3.8%.
For Cc1ccc(Cl)cc1NC(=O)COC(=O)CSc1ccccc1 the results were DT40 TDP1 no CPT -17.0%, TDP1 cell CPT 0.4%, HT1080NT lethal 0.1%, IL-1B inflam inh -4.0 and HT1080 IDH1KD tx 3.2%.

High-throughput results from PubChem.
